Compound activity: PubChem, National Center for Advancing Translational Sciences (NCATS)
HCV inh: blocks hepatitis C virus. Huh7.5.1 HCVcc-Cre infection, luciferase reporter, 44 h. Potency, µM (titrated, usually from 41.8 µM), actives largely listed as inhibitors. 3.4% of 340,000 active
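After 44 h co-culture of compound, cells and HCVcc-Cre (~0.5 moi), substrate is added for 15 min at room temperature and luciferase measured over 15 sec. Cells were seeded at 1,000/well and pre-cultured 4 h.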
Pf growth 96h: P. falciparum growth inhibition at 96 hour, primary screen for plastid delayed-death inhibitors; P. falciparum luciferase reporter growth, 96 h; Potency, µM (titrated, usually from 28.7 µM), actives largely listed as inhibitors; 6.9% of 320,000 active; AID 504834
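Readout is luminescence from an integrated firefly luciferase in P. falciparum. Red cells, 2% hematocrit and 0.05% parasitemia final, were cultured with compound through two parasite generations (96 hours) at 37 C, 5% CO2.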
HCMV inh: inhibitors of human cytomegalovirus | HFF cells, HCMV-luciferase reporter, 72 h; active compounds read low | activity change, negative = inhibition, % at 57.5 µM | 4.5% of 410,000 active | AID 1259415; in the data active = activity change below about -60%; inconclusive = no clear call, values can overlap the other calls; inactive = above about -39%
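Luciferase read-out from HCMV-luciferase-infected HFFs (MOI 1 PFU/cell) 72 h post infection at 37C; compounds added after 16 h cell attachment; activity normalized between buffer-only basal and Salinomycin (10uM) inhibitor controls.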
Pf growth 48h: P. falciparum growth inhibition at 48 hours (one generation); P. falciparum luciferase growth in erythrocytes, 48 h; Potency, µM (highest dose often 28.7 µM), most hits filed as inhibitors; 5.9% of 310,000 active
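Growth was read as firefly luciferase luminescence after a 48 h, 37 C, 5% CO2 exposure of compounds to reporter-bearing P. falciparum cultures (0.1% parasitemia, 2% hematocrit final) in Albumax-supplemented RPMI 1640.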
Numbers stand for hits; – = inactive; ? = inconclusive; · = not tested or not shown; ! = not active in a repeat; [ ] = remark or other dose. Compounds with a hit are over-represented: about 13% of the library has one in this group of screens. Unless noted, calls come from the whole dose curve; as a rule, active = well fitted inhibition curve with a large enough effect; inconclusive = small, poorly fitted or top-dose-only effect, or another doubt; inactive = no such curve, though single readings can be large or run the other way.

SMILES | HCV inh | Pf growth 96h | HCMV inh | Pf growth 48h
COc1ccc(N2CCN(c3ncnc4c3cnn4-c3ccc(C)c(Cl)c3)CC2)cc1 | · | · | – | ·
Cc1ccc(CNC2=NCCS2)cc1 | – | 3.3µM | – | ?
COc1ccccc1N1CCN(S(=O)(=O)c2c(C)sc3ncn(CC(=O)Nc4ccc(C(C)C)cc4)c(=O)c23)CC1 | · | · | – | ·
CCOc1ccc(Br)cc1S(=O)(=O)Nc1ccccc1N1CCOCC1 | – | · | – | 8.3µM
CCN(CCCNC(=O)c1ccc(Sc2ccc(Cl)cc2)c(NC(C)=O)c1)c1ccccc1 | · | · | – | ·
O=C(NCCNC(=O)c1cnccn1)c1ccc(Cl)c(Cl)c1 | – | – | – | –
Cc1cc(C)nc(N2CCC(C(=O)Nc3ccc4c(c3)CCC4)CC2)n1 | – | 12µM | – | –
COc1ccc(Cn2c(N)c(C#N)c3nc4ccccc4nc32)cc1OC | – | ? | – | ·
Cc1c(C(=O)NCCN2CCOCC2)oc2ccc(S(=O)(=O)N3CCCCCC3)cc12 | – | ? | -100.2 | ?
Cc1ccc2c(=O)c(C(=O)c3cccc(Cl)c3)cn(CC(=O)NC3CCCCC3)c2n1 | · | · | – | ·
Cc1nn(C(=O)c2cccc(Cl)c2)c(C)c1S(=O)(=O)N1CCOCC1 | · | · | – | ·
CC1CCN(S(=O)(=O)c2cc(C(=O)NCc3ccc(N(C)C)cc3)n(C)c2)CC1 | · | · | – | ·
CC(=O)Nc1c(C)nn(-c2ccccc2)c1N1CCC(C(=O)NCc2ccc(F)cc2)CC1 | · | · | – | ·
CCn1c(CSc2nc(C)cc(C)n2)nnc1SCC(=O)Nc1nc(-c2ccccc2)cs1 | ? | – | – | –
Cc1ccc(NC(=O)CSc2nc(=O)n(Cc3ccccn3)c3c2CCC3)cc1F | · | · | – | ·
CC(Oc1ccc(Cl)cc1)C(=O)Nc1ccc(S(=O)(=O)Nc2nccs2)cc1 (configuration not stated) | – | – | – | –
C[C@H](CO)N1C[C@H](C)[C@H](CN(C)C(=O)Nc2cccc(F)c2)OCc2cnnn2CCCC1=O | · | · | – | ·
Cc1nccc2c1[nH]c1ccc(Br)cc12 | 3.98µM | – | – | ?
COc1cc(C(=O)N(CCN(C)C)CC2CCCN(Cc3ccccc3F)C2)ccc1C (configuration not stated) | ? | – | – | 10µM
COc1ccc(S(=O)(=O)NCC2CCCN(C(=O)c3ccco3)C2)cc1 (configuration not stated) | – | ? | – | –
CC1(C)C2CCC1(C)C(OCC[N+](C)(C)CC(=O)OC1CCCCC1)C2 (configuration not stated) | – | 0.52µM | ? | 1.5µM
Fc1ccc(-c2nc3cnccn3c2NC2CCCC2)cc1 | 14µM | – | – | –
Cn1c(=O)c2c(nc(Oc3ccc4ccccc4c3)n2C)n(C)c1=O | – | ? | -76.2 | ·
CN(C)c1ccc(/C=C/c2nc3ccccc3s2)cc1 | – | ? | -92 | –
CC(=O)Nc1ccc(OCC(O)Cn2c(C(C)C)nc3ccccc32)cc1 (configuration not stated) | – | 2.3µM | – | –
SMILES | HCV inh | Pf growth 96h | HCMV inh | Pf growth 48h
Cc1nc2ccn(Cc3cccnc3)c(=O)c2cc1C(=O)N1CCN(c2ccccc2)CC1 | · | · | – | ·
CC1(C)CC(=O)C2=C(C1)N(CCN1CCOCC1)C1=C(C(=O)CC(C)(C)C1)C2c1ccc(Cl)cc1 | – | ? | – | 5.2µM
c1ccc(CCNc2ncnc3nc[nH]c23)cc1 | ? | – | ? | –
COc1ccc(CNC(=O)c2ccncc2)cc1 | – | 3.3µM | ? | –
COc1ccccc1NC(=O)/C=C/c1cc([N+](=O)[O-])ccc1OC(F)F | ? | – | – | –
COc1ccc(/C=C/C(=O)NCCCN2CCCC2)cc1 | – | – | -103 | –
N[C@@H](Cc1ccccc1)c1nnc(SCc2ccccc2Cl)o1 | – | · | -69.9 | –
CC(C)NC(=O)NC(=O)COC(=O)c1c2c(nc3ccccc13)CCC2 | 4.47µM | ? | ? | ?
COc1ccc(-c2nc3n(n2)C(c2ccccc2F)C(C(=O)Nc2cccnc2)=C(C)N3)cc1OC (configuration not stated) | · | · | – | ·
COC(=O)c1sccc1NC(=O)Cc1ccc(OC)c(OC)c1 | – | ? | – | –
Cc1c(NC(=O)OCCSc2nc(N(C)C)nc(N(C)C)n2)sc(=S)n1C | 14µM | – | ? | –
C(=NN=C(NN=Cc1cccs1)NN=Cc1cccs1)c1cccs1 | 10µM | · | – | ·
CCN(CC)CCOc1ncnc2c1oc1ccccc12 | – | – | – | –
CC1/C(=N/O)CC(c2ccccc2)NC1c1ccccc1 (configuration not stated) | – | ? | – | ·
CCN(CCCNc1ncnc2nc[nH]c12)c1cccc(C)c1 | ? | – | -76 | –
Cc1ccc(NC(=O)C2=CCN(S(=O)(=O)c3ccc(F)cc3)CC2)c(C)c1 | –[8.37 µM] | 0.329µM | ? | –
Cc1ccc(OCc2nc(-c3cccnc3)no2)cc1C | – | 0.415µM | – | –
CCOc1ccc(NC(=S)Nc2ccc(C)c([N+](=O)[O-])c2)cc1 | – | 2.1µM | – | ·
CCOC(=O)c1ccccc1NC(=O)c1cn(-c2ccc(C)c(C)c2)c(=O)c2ccccc12 | ? | ? | – | ?
CC(C)(C)c1ccc(-c2noc(CCC(=O)Nc3cccnc3)n2)cc1 | ? | – | -74.8 | –
COc1ccc(-c2noc(-c3ccc(NCCc4ccccc4)c([N+](=O)[O-])c3)n2)cc1OC | · | · | – | ·
CCc1cccc(NC(=O)Cn2nc(C)c3sc4ccccc4c3c2=O)c1 | · | · | – | ·
CCN1C(=NCCOC)N[C@@H](CCc2ccccc2)[C@H](C(=O)OC)[C@H]1C | – | 17µM! | – | –
O=C(NCc1ccccc1F)C1CCN(c2nn3cc(-c4ccc(F)cc4)nc3s2)CC1 | · | · | – | ·
Cc1csc(SCC(=O)N2CCCC2)n1 | – | – | -71 | –
SMILES | HCV inh | Pf growth 96h | HCMV inh | Pf growth 48h
CCOC(=O)c1ccc(N2C(=O)c3n[nH]c(-c4ccco4)c3C2c2ccccc2OC)cc1 (configuration not stated) | · | · | -101 | ·
O=C1C(=O)c2c(C(=O)c3ccccc3)coc2-c2ccccc21 | 11µM | ? | -93 | ·
O=C(COC(=O)c1ccc(N2CCOCC2)c([N+](=O)[O-])c1)Nc1ccc2c(c1)OCO2 | – | – | – | –
CC(=O)Nc1nonc1-c1nnc(SCc2ccc(F)cc2)n1C | · | · | – | ·
Cc1cccn2c(=O)c(/C=C(\C#N)C(=O)NC3CCS(=O)(=O)C3)c(N3CC(C)OC(C)C3)nc12 (configuration not stated) | – | – | – | –
Oc1cccc(/C=N/Nc2cc(N3CCCC3)nc(N3CCCC3)n2)c1 | ? | ? | – | 2.9µM
COc1ccc(NC(=O)C2Cc3c(-c4cccc(C(C)=O)c4)ccnc3O2)cc1OC (configuration not stated) | · | · | -92 | ·
CCN(CC)c1ccc(NC(=O)C2CCCN(S(=O)(=O)c3ccc4c(c3)oc(=O)n4C)C2)c(C)c1 (configuration not stated) | · | · | – | ·
CC12CN3CC(C)(CN(C1)C3c1ccc(Cl)cc1Cl)C2O (configuration not stated) | ? | – | – | –
O=C(NCC(c1cccs1)N1CCOCC1)C1CCN(S(=O)(=O)c2ccccc2C(F)(F)F)CC1 (configuration not stated) | – | ? | – | ?
CCN(CC)c1ccc(NC(=O)c2ccco2)c(C)c1 | – | – | – | ?
